Assay outcomes as filed in PubChem.
Epigenetic reg: epigenetic control regulation, reporter derepression; Potency, µM (series often up to 53.9 µM), inactives show at the top dose GFP activation, hits mostly activators; 280,000 compounds, 0.2% hits; murine LDR cells, GFP reporter derepression, 30 h; further: % of control where 0% means no effect; nearly all actives have a fitted effect of over 60% in size
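Derepression of a silenced CMV-GFP reporter in murine LDR cells is scored by enumerating GFP-positive cells with a laser-scanning microplate cytometer after 30 hours of treatment at 37 C.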
HTT aggregate: mutant huntingtin aggregation inhibition | PC12 HttQ103-GFP aggregates, Acumen cytometry, 40 h | Potency, µM (top dose mostly 46.1 µM), without a hit: top-dose activity change, negative = inhibition, usual class: inhibitors | 220,000 compounds, 1.1% hits | AID 1688; further: on the % scale 0 is the no-effect control and ±100 the full control effect; nearly all actives have a fitted effect of over 60% in size
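Multiplexed with ATP-based cell death, this channel scores GFP aggregates in PC12 cells expressing inducible HTTex1-Q103-GFP. Induction used 100 nM tebufenozide; compounds were tested in concentration series.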
Lamin A splicing: modulators of lamin A splicing | HeLa LMNA splicing GFP/RFP minigene ratio, 48 h | Potency, µM (doses to about 46.1 µM), inactives show at the top dose ratio change, negative = inhibition, hits mostly inhibitors | 200,000 compounds, 0.01% hits; active means well fitted inhibition curve with a large enough effect in the signal ratio, with a control signal flat, not every such curve was filed as active; inconclusive means small, poorly fitted or top-dose-only effect, or effect the other way, or a change in a side signal; the % refers to the signal ratio; further: on the % scale 0 is the no-effect control and ±100 the full control effect
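S3 HeLa stable clones carrying a lamin A-EGFP splicing minigene plus DsRed2 were seeded at 600 cells/well in Opti-MEM with 2% FBS, pin-dosed and incubated 48 h at 37°C. Acumen cytometry (488 nm) gave the GFP/RFP total-intensity ratio.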
NPSR antagonist: neuropeptide S receptor (human) antagonism, cAMP | Q6W5P4 | CHO-NPSR cells, cAMP TR-FRET, antagonist mode | Potency, µM (top dose mostly 38.3 µM), inactives show at the highest dose activity change, negative = inhibition, usual class: inhibitors | 220,000 compounds, 1% hits | AID 1461; further: on the % scale 0 is the no-effect control and ±100 the full control effect; nearly all actives have a fitted effect of over 50% in size
Target sequence (Q6W5P4 whole entry, looked up): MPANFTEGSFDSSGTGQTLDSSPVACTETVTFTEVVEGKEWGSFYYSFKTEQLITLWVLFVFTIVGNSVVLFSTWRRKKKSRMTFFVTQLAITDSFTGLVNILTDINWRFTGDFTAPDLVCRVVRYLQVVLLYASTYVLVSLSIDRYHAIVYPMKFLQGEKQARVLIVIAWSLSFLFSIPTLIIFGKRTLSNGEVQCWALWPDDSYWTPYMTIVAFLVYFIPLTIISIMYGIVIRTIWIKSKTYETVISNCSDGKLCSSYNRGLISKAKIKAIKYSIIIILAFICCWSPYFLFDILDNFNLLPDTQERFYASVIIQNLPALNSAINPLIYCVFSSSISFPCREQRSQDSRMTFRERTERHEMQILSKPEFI
HTT ATP protect: cytoprotection in Huntington HTT-Q103 PC12 cell model; PC12 HTT-Q103 induced, cytoprotection, ATP luminescence, 40 h; Potency, µM (titrated, usually from 56.4 µM), for the others: cytoprotection (ATP increase), most hits filed as activators; 230,000 compounds, 0.14% hits; AID 1471; further: % of control where 0% means no effect; nearly all actives have a fitted effect of over 45% in size
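ATP quantification (ATPlite) reports survival of PC12 cells in which tebufenozide, 100 nM final, switches on Htt exon 1 with 103 glutamines linked to GFP; compounds are titrated.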
* hit, by the source's call; [ ] = dose if it differs, or a comment. A selection: hits, their analogues and other compounds. The true share with any hit is near 1.5%. Unless noted, the call rests on the fitted dose curve; in most records, active means well fitted curve in the direction sought with a large enough effect; inconclusive means small, poorly fitted or top-dose-only effect, or another doubt; inactive means no such curve, though single readings can be large; an effect the other way counts as inactive or inconclusive. Potency means the concentration at half of the fitted maximal effect.

How did Cc1cc(C)c(/C=C2/C(=O)Nc3ccccc32)[nH]1 do in these assays?
HTT ATP protect: 27.9%[1.9 µM]

How did O=S(=O)(c1ccccc1)n1ccc2ccccc21 do in these assays?
Epigenetic reg: 4.3%; HTT aggregate: 11.2µM*; Lamin A splicing: inconclusive; NPSR antagonist: -15.3%[7.67 µM]; HTT ATP protect: 6.4%

What do the screens show for `C/C(=N/NC(N)=S)c1cc2ccc(O)cc2oc1=O`?
Epigenetic reg: 1.6%; HTT aggregate: 5.4%[9.22 µM]; NPSR antagonist: -7.9%; HTT ATP protect: 19.6%[10 µM]

Results for COc1ccc2c(c1)-c1nc(/N=C/c3ccccc3O)sc1CC2 ?
Epigenetic reg: 0.0%; HTT aggregate: -2.0%; Lamin A splicing: -15.5%; NPSR antagonist: 12.1%; HTT ATP protect: 14.0%[10 µM]

How did COc1ccc(CNC(=O)CCc2c(C)nn(-c3ccc(N4CCCCC4)nn3)c2C)c(OC)c1 do in these assays?
Epigenetic reg: 0.0%; Lamin A splicing: -4.0%[46 µM]

How did COc1cccc(CNc2ccc(Br)cn2)c1O do in these assays?
Epigenetic reg: 0.0%; HTT aggregate: -3.0%; Lamin A splicing: -1.9%; NPSR antagonist: -5.2%[46.1 µM]; HTT ATP protect: -48.5%

What do the screens show for `CC1=NOC(=O)/C1=C\c1ccc(-c2ccccc2Br)o1`?
Epigenetic reg: 3.2%; HTT aggregate: -2.6%; NPSR antagonist: 10µM*; HTT ATP protect: -39.0%

How did COc1ccc(C(=O)CSc2nnc(Cn3cnc4ccccc43)o2)cc1 do in these assays?
Epigenetic reg: -0.7%; HTT aggregate: 10µM*; Lamin A splicing: inconclusive; NPSR antagonist: -6.0%[46.1 µM]; HTT ATP protect: -12.3%[10 µM]

Results for CCCc1nc(Cl)c(C#N)c2c1CCCC2 ?
Epigenetic reg: -0.9%; HTT aggregate: 0.2%; Lamin A splicing: 3.3%; NPSR antagonist: -12.2%; HTT ATP protect: -16.3%[10 µM]

Results for CCc1cc2c(=O)c(-c3cscn3)coc2c(CN(C)C)c1O ?
Epigenetic reg: 0.0%; HTT aggregate: 11.2µM*; Lamin A splicing: -13.8%; NPSR antagonist: -6.9%[46.1 µM]; HTT ATP protect: -37.4%[10 µM]

Results for Cc1ccc(C2C(C=Nc3c(C)n(C)n(-c4ccccc4)c3=O)=C(c3ccccc3)Oc3ccccc32)cc1 (configuration not stated) ?
Epigenetic reg: -0.9%; HTT aggregate: 22.4µM*; Lamin A splicing: 1.0%; NPSR antagonist: -16.5%[46.1 µM]; HTT ATP protect: -37.9%

What do the screens show for `Cc1ccc(/C=C(\C#N)C(=O)Nc2c(C)cccc2C)s1`?
Epigenetic reg: -4.2%; HTT aggregate: -21.4%; Lamin A splicing: 7.0%; NPSR antagonist: -18.0%[46.1 µM]; HTT ATP protect: -0.9%

Results for Cc1ccc(CN2c3ccccc3-c3nc(SCC(=O)NCc4ccccc4)ncc3S2(=O)=O)cc1 ?
Epigenetic reg: 0.3%

How did CN1CCc2c(sc(NC(=O)c3cc4cc([N+](=O)[O-])ccc4s3)c2C(N)=O)C1 do in these assays?
Epigenetic reg: 1.1%; HTT aggregate: 7.08µM*; NPSR antagonist: -26.1%; HTT ATP protect: -201.9%

How did Clc1nc2ccccc2nc1Cl do in these assays?
HTT ATP protect: 21.4%

Results for COc1cc(CN(C(=O)c2cccc(C)c2)c2ccccn2)cc(OC)c1OC ?
Epigenetic reg: -2.2%; Lamin A splicing: 15.0%[46 µM]

How did CCN(CC)S(=O)(=O)c1ccc(NC(=O)Nc2cccc(C(F)(F)F)c2)cc1 do in these assays?
Epigenetic reg: -5.8%; HTT aggregate: 15.8µM*; Lamin A splicing: inconclusive; NPSR antagonist: 15.8µM*; HTT ATP protect: -63.2%

What do the screens show for `O=C(N/N=C\c1cn(-c2ccccc2)nc1-c1ccccc1)c1ccc(Br)o1`?
Epigenetic reg: -2.6%; HTT aggregate: 25.1µM*; Lamin A splicing: inconclusive; NPSR antagonist: -28.7%[46.1 µM]; HTT ATP protect: -49.2%

Results for Cc1ccc(N=Cc2ccc(O)cc2O)cc1F ?
Epigenetic reg: -2.1%; HTT aggregate: 3.16µM*; Lamin A splicing: 1.2%; NPSR antagonist: -4.6%[46.1 µM]; HTT ATP protect: 3.9%

What do the screens show for `O=C1N=C(N2CCOCC2)S/C1=C/c1ccc(-c2ccc(F)cc2)o1`?
Epigenetic reg: 1.1%; HTT aggregate: 7.4%[9.22 µM]; Lamin A splicing: inconclusive; NPSR antagonist: 17.0%; HTT ATP protect: 37.3%[10 µM]

Results for COc1ccc(Oc2c(Cl)cnn(-c3ccc(Cl)c(Cl)c3)c2=O)cc1 ?
Epigenetic reg: 0.1%; HTT aggregate: 27.2%; Lamin A splicing: inconclusive; NPSR antagonist: 10µM*; HTT ATP protect: 6.3%[10 µM]

Results for Cc1cc(C)c(S(=O)(=O)NCCn2ccc3ccccc32)c(C)c1 ?
Epigenetic reg: 0.0%; HTT aggregate: -7.4%; Lamin A splicing: -9.5%; NPSR antagonist: -7.9%[46.1 µM]; HTT ATP protect: inconclusive

What do the screens show for `CCc1nnc(NC(=O)CSc2nc(-c3ccccc3)cc(-c3ccc(F)cc3)c2C#N)s1`?
Epigenetic reg: 7.2%; HTT aggregate: 3.4%; Lamin A splicing: inconclusive; NPSR antagonist: 10µM*; HTT ATP protect: -22.0%

How did COc1ccccc1NC(=S)N(Cc1ccc(C)cc1)Cc1cccnc1 do in these assays?
Epigenetic reg: 0.0%; HTT aggregate: 11.5%; NPSR antagonist: -44.0%; HTT ATP protect: -4.5%

Results for CC1=C(C(=O)OCc2ccc3c(c2)OCO3)C(c2ccc(F)cc2)NC(=O)N1 (configuration not stated) ?
Epigenetic reg: 0.2%; HTT aggregate: 1.41µM*; Lamin A splicing: inconclusive; NPSR antagonist: -9.9%[46.1 µM]; HTT ATP protect: -38.4%

How did O=S(=O)(Nc1ccc(-n2cccc2)cc1)c1ccc(Cl)c(Cl)c1 do in these assays?
Epigenetic reg: 1.1%; HTT aggregate: -6.0%[9.22 µM]; Lamin A splicing: inconclusive; NPSR antagonist: 15.0%; HTT ATP protect: -19.4%[10 µM]

What do the screens show for `O=C1NC(=S)S/C1=C\C=C\c1ccc([N+](=O)[O-])o1`?
Epigenetic reg: inconclusive; HTT aggregate: inconclusive; NPSR antagonist: 7.94µM*; HTT ATP protect: 33.3%[10 µM]

Results for COc1ccc(-c2cc(C(F)F)n3ncc(C(=O)N4CCc5ccccc54)c3n2)cc1 ?
Epigenetic reg: inconclusive; HTT aggregate: 1.58µM*; Lamin A splicing: inconclusive; NPSR antagonist: 35.0%; HTT ATP protect: -68.7%[10 µM]

What do the screens show for `O=C(N/N=C/c1ccccc1Cl)c1n[nH]c2c1CCCC2`?
Epigenetic reg: 4.8%; HTT aggregate: 12.6µM*; Lamin A splicing: -0.8%; NPSR antagonist: 7.1%; HTT ATP protect: -13.4%[10 µM]

What do the screens show for `Cc1ccc(C2C(=O)N(C3CCCCCC3)CC(=O)N2C(C)C)cc1` (configuration not stated)?
Epigenetic reg: 3.2%; Lamin A splicing: -1.5%[46 µM]

Results for Cc1ccc2nc3sc(C(=O)NCc4ccco4)c(N)c3cc2c1 ?
Epigenetic reg: 15.8µM*; HTT aggregate: -31.0%; Lamin A splicing: inconclusive; NPSR antagonist: -8.3%[46.1 µM]; HTT ATP protect: -18.6%[10 µM]

What do the screens show for `Nc1c(C(=O)Nc2nc3ccccc3s2)sc2nc(-c3cccs3)ccc12`?
Epigenetic reg: inconclusive; HTT aggregate: inconclusive; Lamin A splicing: inconclusive; NPSR antagonist: 10µM*; HTT ATP protect: -117.1%

What do the screens show for `CCN1CCCC1Cn1c(-c2ccccc2)nc2c(NC3CCCCC3)nc(C)nc21` (configuration not stated)?
Epigenetic reg: 3.6%; HTT ATP protect: -30.9%

Results for CC(=O)N1CCc2c(sc(NC(=O)CSc3ccc(F)cc3)c2-c2nc3ccccc3s2)C1 ?
Epigenetic reg: 8.3%; Lamin A splicing: 1.6%[46 µM]
